Experimental findings from PubChem BioAssay are described below.

For assay [1], the system named is PRMT1 (protein arginine N-methyltransferase 1). Description: small molecules binding arginine methyltransferase PRMT1 – biochemical, small-molecule microarray, 635 nm fluorescence, primary screen (AID 1088).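 Note: binding of Prmt1 protein to compounds spotted on small-molecule microarray slides.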 Particulars: higher = more signal.
Assay [2] can be described thus: growth effects on S. cerevisiae YJM789 – YJM789 clinical isolate, OD600, 24 h, basal, primary screen (AID 1089).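 Note: growth of clinical yeast isolate S. cerevisiae YJM 789 seeded 1000 cells per well; test concentration not given here.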 The conditions noted are these: higher = more signal, called active from +8 up or from −8 down.
Assay [3] can be described thus: S. pombe growth modifiers, basal conditions – strain 972, OD600, 24 h, no modulator, primary screen (AID 1090).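 Note: basal condition with compound alone and no growth modifier present; test concentration not given here.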 Particulars: S. pombe 972 growth, higher = more signal, called active from +8 up or from −8 down.
The nature of assay [4]: budding yeast growth modifiers under rapamycin – strain BY4716, OD600, 96 h, primary screen (AID 1091). Note: test concentration not given here. The conditions noted are these: S. cerevisiae BY4716 + rapamycin, higher = more signal, called active from +8 up or from −8 down.
Assay [5] concerns the target Torsin-1A-interacting protein 2 (Homo sapiens) (UniProt Q8NFQ8). Put plainly: small molecules binding lysate-expressed LULL1 – cell lysate, human LULL1 lysate, 635/667 nm fluorescence, primary screen (AID 1092).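 Note: probe is lysate of COS7 cells overexpressing human LULL1; score merges per-feature 667 nm fluorescence with signal-to-noise.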 Particulars: small-molecule microarray, hLULL1 lysate binding, 635 nm fluorescence; higher = more signal.
The nature of assay [6]: optical density change of DRC41 E. coli – strain DRC41, OD650, 24 h, E. coli filamentation project, primary screen (AID 1093).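 Note: MC1000 strain lacking acrAB efflux and sulA so SOS filamentation is blocked; test concentration not given here.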 The conditions noted are these: E. coli DRC41 growth, higher = more signal, called active from +8 up or from −8 down.
Assay [7] in a line: probe aLefty2 binding to arrayed compounds – biochemical, biotinylated probe, 635/667 nm fluorescence, primary screen (AID 1094).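 Note: score merges spot fluorescence near 667 nm with spot signal-to-noise ratio.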 The conditions noted are these: small-molecule microarray, higher = more signal.
In assay [8] the test system is Noggin (protein binding on small-molecule microarray). Put plainly: small molecules binding Noggin protein – biochemical, 635/667 nm fluorescence, primary screen (AID 1095).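 Note: score merges 667 nm feature fluorescence with signal to noise over triplicate slides.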 The conditions noted are these: 635 nm fluorescence, higher = more signal.
Assay [9] deals with Neurogenic locus notch homolog protein 3 (Homo sapiens) (UniProt Q9UM47). Description: small molecules binding NOTCH3 protein – biochemical, 635/667 nm fluorescence, primary screen (AID 1096). Particulars: small-molecule microarray, 635 nm fluorescence, higher = more signal.
Assay [10] can be described thus: probe aEGFR binding to arrayed compounds – biochemical, biotinylated probe, 635/667 nm fluorescence, primary screen (AID 1097).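 Note: probe is a biotinylated anti-EGFR antibody binding compounds printed on slides; score combines fluorescence near 667 nm and signal to noise of each spot.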 Particulars: small-molecule microarray, higher = more signal.
Assay [11] concerns Plasmodium falciparum Sir2 (PF13_0152, Sir2A). Description: Plasmodium falciparum Sir2A binding compounds – biochemical, small-molecule microarray, 635 nm fluorescence, primary screen (AID 1098).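 Note: score merges spot fluorescence intensity with its signal-to-noise ratio.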 The conditions noted are these: fluorescence 635 nm, higher = more signal.
A short description of assay [12]: probe aDKK1 binding to arrayed compounds – biochemical, biotinylated probe, 635/667 nm fluorescence, primary screen (AID 1099).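 Note: score merges 667nm spot fluorescence with signal to noise across triplicate slides; reference of the scale not given here.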 The conditions noted are these: small-molecule microarray, higher = more signal.
Assay [13] in a line: probe aCHRDL2 binding to arrayed compounds – biochemical, biotinylated probe, 635/667 nm fluorescence, primary screen (AID 1100). The conditions noted are these: small-molecule microarray, higher = more signal.
The nature of assay [14]: change in splice reporter luminescence, either direction, cell-based, HEK293, spliceosome inhibition project, primary screen (AID 1101).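 Note: HEK293 cells carrying a splicing-competent luciferase reporter gene; test concentration not given here.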 Particulars: HEK293 splicing luciferase reporter, 24 h, higher = more signal, called active from +8 up or from −8 down.
The target in assay [15] is Fibroblast growth factor 10 (Homo sapiens) (UniProt O15520). Description: compounds binding fibroblast growth factor 10 – biochemical, small-molecule microarray, 635 nm fluorescence, primary screen (AID 1102). The conditions noted are these: FGF10 binding, fluorescence 635 nm, higher = more signal.
Assay [16] concerns glycogen synthase kinase-3 (GSK3A per assay name; protocol says GSK3B). Put plainly: compounds binding glycogen synthase kinase-3 – biochemical, small-molecule microarray, 635 nm fluorescence, GSK3A, primary screen (AID 1103). Note: the record names both GSK3A and GSK3B. Particulars: fluorescence 635 nm, higher = more signal.
Assay [17] has as its target Epidermal growth factor receptor (Homo sapiens) (UniProt P00533). Put plainly: compounds binding epidermal growth factor receptor – biochemical, small-molecule microarray, 635 nm fluorescence, primary screen (AID 1104).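 Note: score merges 667 nm emission intensity with spot signal to noise over triplicate slides.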 The conditions noted are these: EGFR binding, higher = more signal.
Assay [18] deals with Follistatin-related protein 3 (Homo sapiens) (UniProt O95633). Put plainly: compounds binding follistatin-related protein 3 – biochemical, small-molecule microarray, 635 nm fluorescence, primary screen (AID 1105).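 Note: score merges emission near 667 nm and signal to noise per printed spot across three slides.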 The conditions noted are these: FSTL3 binding, higher = more signal.
Assay [19] addresses Dickkopf-related protein 1 (Homo sapiens) (UniProt O94907). Description: small molecules binding DKK1 protein – biochemical, small-molecule microarray, 635 nm fluorescence scan, primary screen (AID 1106).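 Note: score merges emission near 667 nm with signal to noise over three replicate slides.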 Particulars: higher = more signal.
Assay [20] deals with Inhibin beta A chain (activin A). Description: small molecules binding activin A – biochemical, small-molecule microarray, 635 nm fluorescence scan, primary screen (AID 1107).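 Note: mouse activin A protein probed at 4.33 µg/mL on printed slides; score merges bound-protein fluorescence near 667 nm with spot signal-to-noise.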 Particulars: INHBA, higher = more signal.

The source made the active and inactive calls.

Chain of Neurogenic locus notch homolog protein 3 (Homo sapiens) (Q9UM47 whole entry, looked up): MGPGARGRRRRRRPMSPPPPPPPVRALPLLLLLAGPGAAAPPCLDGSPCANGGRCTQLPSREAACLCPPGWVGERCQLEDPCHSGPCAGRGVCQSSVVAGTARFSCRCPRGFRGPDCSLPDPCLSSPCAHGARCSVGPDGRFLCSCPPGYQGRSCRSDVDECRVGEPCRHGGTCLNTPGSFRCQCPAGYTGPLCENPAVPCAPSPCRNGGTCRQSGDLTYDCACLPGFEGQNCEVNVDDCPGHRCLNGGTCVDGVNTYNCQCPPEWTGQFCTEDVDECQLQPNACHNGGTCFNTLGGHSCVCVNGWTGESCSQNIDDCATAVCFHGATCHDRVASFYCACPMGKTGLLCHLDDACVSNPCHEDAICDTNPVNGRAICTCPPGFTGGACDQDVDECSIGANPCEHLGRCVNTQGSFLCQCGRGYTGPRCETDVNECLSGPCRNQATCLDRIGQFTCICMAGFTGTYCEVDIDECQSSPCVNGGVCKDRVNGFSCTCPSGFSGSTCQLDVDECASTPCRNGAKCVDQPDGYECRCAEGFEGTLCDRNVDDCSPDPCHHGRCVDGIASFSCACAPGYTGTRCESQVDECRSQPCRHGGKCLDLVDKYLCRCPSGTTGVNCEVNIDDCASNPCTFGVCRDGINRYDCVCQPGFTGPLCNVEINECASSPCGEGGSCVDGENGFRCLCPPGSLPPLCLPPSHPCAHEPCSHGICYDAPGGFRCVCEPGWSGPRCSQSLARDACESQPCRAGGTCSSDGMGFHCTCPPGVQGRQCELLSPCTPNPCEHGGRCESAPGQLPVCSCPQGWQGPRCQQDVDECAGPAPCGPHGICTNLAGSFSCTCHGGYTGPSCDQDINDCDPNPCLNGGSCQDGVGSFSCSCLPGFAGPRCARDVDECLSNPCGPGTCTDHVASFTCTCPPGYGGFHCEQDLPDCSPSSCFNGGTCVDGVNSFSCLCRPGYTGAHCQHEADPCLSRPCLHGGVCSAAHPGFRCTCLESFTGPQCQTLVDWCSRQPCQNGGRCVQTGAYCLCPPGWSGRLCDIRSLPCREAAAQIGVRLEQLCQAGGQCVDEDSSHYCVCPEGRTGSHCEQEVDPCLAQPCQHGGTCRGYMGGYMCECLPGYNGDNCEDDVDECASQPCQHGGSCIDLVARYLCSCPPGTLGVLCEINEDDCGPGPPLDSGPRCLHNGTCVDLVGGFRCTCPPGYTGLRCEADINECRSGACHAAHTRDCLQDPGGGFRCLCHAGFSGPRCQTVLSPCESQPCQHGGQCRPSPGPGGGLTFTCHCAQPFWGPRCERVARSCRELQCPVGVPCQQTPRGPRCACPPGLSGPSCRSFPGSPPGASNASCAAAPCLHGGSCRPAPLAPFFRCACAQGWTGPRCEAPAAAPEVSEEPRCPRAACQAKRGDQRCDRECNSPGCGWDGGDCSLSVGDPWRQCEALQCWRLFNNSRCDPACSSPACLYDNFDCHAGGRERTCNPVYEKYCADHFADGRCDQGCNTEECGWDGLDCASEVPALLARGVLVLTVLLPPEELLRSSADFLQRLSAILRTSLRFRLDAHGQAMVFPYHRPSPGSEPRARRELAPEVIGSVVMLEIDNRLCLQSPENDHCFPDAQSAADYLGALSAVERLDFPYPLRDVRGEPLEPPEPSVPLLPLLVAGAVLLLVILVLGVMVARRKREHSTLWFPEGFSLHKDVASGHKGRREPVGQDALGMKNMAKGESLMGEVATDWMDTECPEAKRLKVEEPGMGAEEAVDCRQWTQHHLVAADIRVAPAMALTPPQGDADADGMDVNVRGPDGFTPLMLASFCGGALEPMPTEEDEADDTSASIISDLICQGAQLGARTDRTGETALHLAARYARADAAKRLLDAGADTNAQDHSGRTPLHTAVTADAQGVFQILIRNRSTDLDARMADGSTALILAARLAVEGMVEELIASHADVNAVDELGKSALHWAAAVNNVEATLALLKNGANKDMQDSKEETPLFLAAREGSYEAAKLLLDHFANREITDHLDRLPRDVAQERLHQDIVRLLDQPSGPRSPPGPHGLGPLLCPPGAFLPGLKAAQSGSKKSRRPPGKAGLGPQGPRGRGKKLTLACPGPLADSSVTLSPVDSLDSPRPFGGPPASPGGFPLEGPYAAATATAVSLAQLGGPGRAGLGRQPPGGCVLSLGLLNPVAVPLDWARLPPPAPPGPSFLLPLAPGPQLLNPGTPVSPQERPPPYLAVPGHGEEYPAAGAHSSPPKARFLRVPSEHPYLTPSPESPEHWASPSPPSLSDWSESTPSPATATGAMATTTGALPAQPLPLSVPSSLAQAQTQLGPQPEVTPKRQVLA
Chain of Epidermal growth factor receptor (Homo sapiens) (P00533 whole entry, looked up): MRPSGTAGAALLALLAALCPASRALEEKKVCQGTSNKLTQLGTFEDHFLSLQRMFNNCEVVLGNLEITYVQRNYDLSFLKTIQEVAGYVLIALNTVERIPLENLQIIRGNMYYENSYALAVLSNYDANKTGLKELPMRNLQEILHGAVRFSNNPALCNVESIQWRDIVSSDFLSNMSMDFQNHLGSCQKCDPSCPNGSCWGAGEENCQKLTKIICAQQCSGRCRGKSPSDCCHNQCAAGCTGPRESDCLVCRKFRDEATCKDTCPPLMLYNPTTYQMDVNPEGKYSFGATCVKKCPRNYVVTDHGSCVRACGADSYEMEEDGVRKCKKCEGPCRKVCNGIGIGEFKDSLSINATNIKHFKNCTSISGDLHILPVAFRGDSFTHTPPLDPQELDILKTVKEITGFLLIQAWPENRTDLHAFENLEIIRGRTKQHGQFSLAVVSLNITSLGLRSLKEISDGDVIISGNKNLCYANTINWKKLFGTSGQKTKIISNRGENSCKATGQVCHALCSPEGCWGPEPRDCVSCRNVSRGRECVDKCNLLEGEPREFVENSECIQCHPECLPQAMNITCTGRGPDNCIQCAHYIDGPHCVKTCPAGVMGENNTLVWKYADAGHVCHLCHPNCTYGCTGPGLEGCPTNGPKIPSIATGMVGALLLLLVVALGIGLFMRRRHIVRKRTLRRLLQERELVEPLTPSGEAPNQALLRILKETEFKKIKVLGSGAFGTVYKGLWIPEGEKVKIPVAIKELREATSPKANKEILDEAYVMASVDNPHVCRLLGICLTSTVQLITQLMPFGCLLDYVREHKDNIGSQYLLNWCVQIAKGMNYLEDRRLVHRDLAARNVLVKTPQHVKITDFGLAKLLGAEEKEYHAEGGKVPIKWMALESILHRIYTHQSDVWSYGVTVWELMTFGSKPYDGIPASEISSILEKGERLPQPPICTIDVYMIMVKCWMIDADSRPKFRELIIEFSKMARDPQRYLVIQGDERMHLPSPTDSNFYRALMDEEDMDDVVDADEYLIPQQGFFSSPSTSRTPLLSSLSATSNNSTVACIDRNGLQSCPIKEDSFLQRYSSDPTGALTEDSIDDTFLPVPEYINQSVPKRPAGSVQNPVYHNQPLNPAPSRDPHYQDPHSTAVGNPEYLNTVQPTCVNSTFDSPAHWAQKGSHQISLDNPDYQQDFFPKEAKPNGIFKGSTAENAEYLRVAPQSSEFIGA
Chain of Torsin-1A-interacting protein 2 (Homo sapiens) (Q8NFQ8 whole entry, looked up): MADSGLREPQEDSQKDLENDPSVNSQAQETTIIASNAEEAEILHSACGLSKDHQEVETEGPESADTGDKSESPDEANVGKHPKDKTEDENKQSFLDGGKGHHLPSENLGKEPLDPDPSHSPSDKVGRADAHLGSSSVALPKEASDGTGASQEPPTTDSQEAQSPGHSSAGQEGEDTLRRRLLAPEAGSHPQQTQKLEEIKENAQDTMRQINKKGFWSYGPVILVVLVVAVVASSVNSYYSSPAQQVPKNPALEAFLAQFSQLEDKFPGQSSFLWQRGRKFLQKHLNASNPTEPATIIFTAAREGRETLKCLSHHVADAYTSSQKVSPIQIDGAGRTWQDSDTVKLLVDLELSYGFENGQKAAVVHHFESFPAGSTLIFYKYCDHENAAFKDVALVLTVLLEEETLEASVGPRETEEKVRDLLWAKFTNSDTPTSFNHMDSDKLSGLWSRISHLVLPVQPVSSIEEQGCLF
Chain of Follistatin-related protein 3 (Homo sapiens) (O95633 whole entry, looked up): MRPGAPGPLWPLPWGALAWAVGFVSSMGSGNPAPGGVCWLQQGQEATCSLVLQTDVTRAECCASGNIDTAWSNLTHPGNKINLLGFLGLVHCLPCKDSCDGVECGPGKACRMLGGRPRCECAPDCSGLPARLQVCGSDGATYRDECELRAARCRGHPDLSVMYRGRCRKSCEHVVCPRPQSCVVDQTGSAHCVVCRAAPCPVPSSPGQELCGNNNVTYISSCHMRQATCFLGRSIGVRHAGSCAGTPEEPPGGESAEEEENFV
Chain of Dickkopf-related protein 1 (Homo sapiens) (O94907 whole entry, looked up): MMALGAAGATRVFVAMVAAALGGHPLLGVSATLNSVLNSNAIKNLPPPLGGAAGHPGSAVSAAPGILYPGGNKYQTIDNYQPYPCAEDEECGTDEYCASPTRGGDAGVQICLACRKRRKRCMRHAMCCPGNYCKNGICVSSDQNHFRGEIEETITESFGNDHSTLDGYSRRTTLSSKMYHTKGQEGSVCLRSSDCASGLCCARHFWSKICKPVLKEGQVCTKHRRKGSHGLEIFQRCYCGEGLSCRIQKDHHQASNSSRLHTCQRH
Chain of Fibroblast growth factor 10 (Homo sapiens) (O15520 whole entry, looked up): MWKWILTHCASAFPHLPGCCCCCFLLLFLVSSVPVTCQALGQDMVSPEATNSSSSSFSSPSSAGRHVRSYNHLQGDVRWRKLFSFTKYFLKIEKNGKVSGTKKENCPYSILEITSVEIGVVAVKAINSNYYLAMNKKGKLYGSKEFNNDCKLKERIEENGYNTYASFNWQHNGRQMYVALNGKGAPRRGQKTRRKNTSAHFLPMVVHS

`[N-]=[N+]=NCc1ccccc1C[C@]1(C(=O)N2CCCCC2)N=C(c2ccc(OCCCO)cc2)O[C@H]1c1ccccc1CN=[N+]=[N-]`: the composite z-score in assay [1] was 1.55; in assay [5] it was 3.35; in [7], -0.0041; in [8], 0.686; in assay [9], 1.14; in assay [10], -0.0703. Besides, the composite z-score in assay [11] was 0.751; in [12], 0.518; in assay [13], 0.885; in assay [15] it was 0.924; in [16], 0.65; in assay [17], -0.107. For the same compound, the composite z-score in assay [18] is 0.556; in assay [19] it was -0.531; in assay [20] it was 0.212. Further, the z-score in assay [2] is 0.551 (inactive); in assay [3], 0.118 (inactive); in assay [4], 8.36 (active); in assay [6], -0.004 (inactive); in [14], 0.324 (inactive).
On to `COc1cc([C@@H]2N[C@H](C(=O)O)Cc3c2[nH]c2ccccc32)cc(OC)c1OC`, for which the composite z-score in assay [1] is -0.504; in assay [5], 0.235; in assay [7] it was -0.123; in assay [8], 0.367; in assay [9] it was 0.475; in [10] it was -0.0069. Moreover, the composite z-score in assay [11] was 0.175; in [12], -0.0572; in assay [13] it was -0.272; in [15], 0.644; in [16], 0.167; in [17], 0.3. Moreover, the composite z-score is 0.508 in assay [18], 0.977 in assay [19] and -1.7 in assay [20]. The z-score in [2] was -0.258 (inactive); in assay [3], -0.581 (inactive); in [4], -0.611 (inactive); in assay [6], 0.233 (inactive); in assay [14], -0.526 (inactive).
Turning to `O=C1O[C@@H](c2ccccc2)[C@@H](c2ccccc2)N2[C@@H](c3ccccc3OCCO)[C@]3(C(=O)Nc4ccc(C#CC5=CCCCC5)cc43)[C@@H](C(=O)O)[C@H]12`, the composite z-score in [1] is 1.34; in assay [5] it was 1.83; in [7] it was 0.0748; in assay [8], 0.269; in assay [9], 1.05; in assay [10] it was -0.0321. Further, the composite z-score came to 1.17 in assay [11]; 0.702 in assay [12]; 0.51 in assay [13]; 0.289 in [15]; 1.04 in [16]; 0.309 in assay [17]. The composite z-score in [18] stood at 0.87; in assay [19] it was 0.471; in assay [20], 1.09. Also, the z-score in assay [2] is 2.48 (inactive); in assay [3], -0.608 (inactive); in assay [4] it was 0.341 (inactive); in assay [6], 2.04 (inactive); in [14], -2.47 (inactive).
Take `COCCCNC(=O)[C@@H]1c2ccccc2C(=O)N(CC23CC4CC(CC(C4)C2)C3)[C@H]1c1ccc(CO)cc1`: the composite z-score in [1] was 1.49; in assay [5], 1.56; in assay [7], 0.242; in assay [8], 0.39; in [9] it was 0.588; in assay [10], 0.135. For the same compound, the composite z-score in assay [11] is 0.0881; in assay [12], 0.884; in assay [13] it was 0.97; in [15], 0.37; in assay [16], 0.623; in assay [17], 0.215. In addition, the results for the composite z-score in [18], in assay [19] and in [20] were 0.296, 0.427 and 0.911, respectively. In addition, the z-score was 0.4 (inactive) in [2]; -1.02 (inactive) in assay [3]; 0.182 (inactive) in assay [4]; -0.494 (inactive) in assay [6]; -1.1 (inactive) in assay [14].
On to `COC(=O)c1c(CC[C@@H](CO)NC(=O)N[C@H](Cn2cc(-c3cncn3C)nn2)C(C)C)oc(C(C)=O)c1C(=O)OC`, for which the composite z-score in assay [1] was 1.09; in [5], 1.47; in assay [7] it was -0.0617; in assay [8] it was 0.209; in assay [9], 0.149; in [10], 0.19. Besides, the composite z-score in assay [11] was 0.844; in assay [12] it was -0.203; in assay [13] it was -0.342; in [15] it was 0.512; in [16], 0.861; in [17], 0.363. Also, the composite z-score was 0.165 in [18], 0.265 in assay [19] and -0.253 in assay [20]. Further, the z-score in [2] is -0.177 (inactive); in [3] it was -1.26 (inactive); in assay [4], -0.164 (inactive); in assay [6], 2.3 (inactive); in [14], -1.93 (inactive).
For `CO[C@H]1COC(=O)[C@H](C)COC(=O)[C@H](Cc2ccccc2)NC(=O)CC=C[C@H]1C`, the composite z-score was -0.0111 in [1]; -0.826 in assay [5]; 0.0128 in assay [7]; 0.952 in assay [8]; -0.447 in [9]; -0.139 in assay [10]. Also, the composite z-score in assay [11] was 1.01; in assay [12], -0.345; in [13], -1.3; in assay [15], 0.245; in assay [16] it was -0.232; in [17], 0.843. Also, the values for the composite z-score in [18], in assay [19] and in assay [20] were 1.31, 1.68 and 1.26, respectively. The z-score is 0.43 (inactive) in assay [2]; -0.854 (inactive) in [3]; -0.798 (inactive) in assay [4]; 0.195 (inactive) in [6]; -0.857 (inactive) in [14].
Regarding `COCCOC(=O)N1C(=O)[C@@]2(c3cc(C#CC4(O)CCCCCC4)ccc31)[C@H](C(=O)N1CCCCCCC1)[C@H]1C(=O)O[C@H](c3ccccc3)[C@H](c3ccccc3)N1[C@@H]2c1ccc(O)cc1`, the composite z-score in assay [1] was 1.56; in [5] it was 2.86; in [7], 0.873; in assay [8] it was 0.906; in assay [9] it was 0.995; in [10], 0.67. Also, the composite z-score in assay [11] was 1.26; in assay [12], 2.22; in assay [13] it was 1.55; in [15] it was 0.808; in assay [16], 1.11; in assay [17] it was 0.251. Moreover, the composite z-score in [18] was found to be 1.34; in assay [19], 0.716; in assay [20], 1.89. Moreover, the z-score in [2] was -0.971 (inactive); in [3], -1.1 (inactive); in assay [4], 0.772 (inactive); in [6], 2.34 (inactive); in assay [14], -0.0148 (inactive).
For the compound `COc1ccc(CCN2C(=O)[C@@]3(c4ccc([N+](=O)[O-])cc4)CC(=O)N(CC45CC6CC(CC(C6)C4)C5)[C@@H]3c3ccc(CO)cc32)cc1`, the composite z-score in assay [1] was 1.55; in [5], 2.09; in assay [7] it was 0.141; in assay [8], -0.223; in assay [9], 0.294; in assay [10], -0.109. Further, the composite z-score in assay [11] is 1.42; in assay [12] it was 0.463; in [13], 0.761; in [15], -0.212; in [16], 0.592; in [17], -0.645. The composite z-score in assay [18] was -0.203; in assay [19] it was -0.369; in [20], 0.718. Also, the z-score in assay [2] is 0.0722 (inactive); in assay [3], -0.3 (inactive); in assay [4], -1.6 (inactive); in [6], -0.463 (inactive); in assay [14] it was -0.604 (inactive).
On to `C[C@@H]1NC(=O)[C@H](Cc2ccccc2)NC(=O)[C@@]23C(=O)N[C@@H](Cc4ccccc4)C2[C@H](C)[C@@]2(C)O[C@H]2C3/C=C/C/C=C\CNC1=O` (stereo not given in full), for which the composite z-score is -0.747 in assay [1]; -1.73 in [5]; -0.174 in [7]; 0.0939 in assay [8]; -0.769 in [9]; -0.171 in assay [10]. In addition, the composite z-score in [11] was 1.04; in [12] it was -0.277; in assay [13], -0.533; in assay [15], -0.356; in [16], -1.48; in assay [17], -0.202. Also, the composite z-score in assay [18] was -0.0037; in assay [19], 0.515; in assay [20], 0.944. Further, the z-score is 0.723 (inactive) in assay [2]; 0.0909 (inactive) in [3]; 0.937 (inactive) in assay [4]; -1.38 (inactive) in [6]; -0.212 (inactive) in [14].
